Measurements taken from PubChem BioAssay AID1508600 (Functional Genomics Laboratory (NCATS/FGL), 2020).
Out of some 53,000 sequences screened, about 3,700 (7%) were called active.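 How the source made its calls: active means gene knockdowns whose robust z-score for IL-1 alpha signal is at least 2 or at most -2, so actives lie on both sides; inactive means the rest.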 The entries come from a sample that favours actives as a whole.

Assay: Components of the Cytosolic LPS Sensing Pathway: Gene Identification via Genome-wide siRNA Screen;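 further: robust z of the log signal after scaling to non-targeting control siRNA wells of the plate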
Settings: RAW264.7 macrophages, IL-1a HTRF, actives lie on both sides, screened at 100 nM (by protocol), cells primed 5 h with Pam3CSK4 first
How it was run: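 Knockdown: 100 nM siRNA, 48h, RAW264.7. Stimulation: Pam3CSK4 5 h, then LipidA via TransIT-TKO 24 h. Output: supernatant IL-1a HTRF, negative-control-normalized, log robust z-score; viability by CellTiter-Glo.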

z-score, inactive:
GCUUUACGAUACUCCAUAUTT against Shd -0.506
GGCUUUCAAGAUUCAGUGATT against Gsta1 0.103
GCGAGUGCUUGGCUAUUAUTT against Ckap2 -0.234
GGCCAUUAACAGCAGUCUGTT against Kifc5b -1.71
GGGUGAAAAUGGCAUUGUUTT against Col1a2 0.56
GGUCUGCUUUGUCUUGGUGTT against Olfr829 0.126
GGGUUUAAUCAUGAUAGAATT against Tet2 -0.583
GCGUAUUACAGACAGUGACTT against Izumo1 0.023
GGGCUCGUUAAUCUUUUACTT against Nop10 0.753
CCCAGGAAGCCUUUGAUCUTT against Gmnn 0.263
GGAUCUGUCUACUUUUCCUTT against Hikeshi 0.777
GCUGUUAAACGAAAUGUACTT against Esx1 -0.298
GGACAAGGAUAGUAGUAAGTT against Parp1 -0.122
GGAGUGUUGGAUGCUACCATT against Ache -1.12
GGAUCUCAUACAGAAUCCGTT against Haus4 0.216
CGAAAUUGUGAUGAUGAACTT against Mast1 -0.799
GGUCUCACAAAAACAGUUCTT against Casq2 -0.317
GCUAACCCUCGUUUAGAAGTT against Apol9b 0.529
GGCCUUGAAAGCCAUUGGUTT against Kmo -0.728
GGUGGAUGAGUUGUUCCUUTT against Adck5 0.637
CCACUAUUUAAUCUUACCGTT against Hoxc13 0.175
GGGAUUCGGUGAAGAUUUGTT against Nfe2l1 -0.736
GCCCGCUCUCGGAUUUUGATT against Htr1b 1.5
GGAAGGAACCGUUCUAUAATT against Serpinc1 0.221
GGCUUCUGGUACAUUAUUGTT against Lcn10 -1.23
CCGCCGAUCUACUAGUGGUTT against Slc6a2 0.46
CCUAUUCCAUUGACAAUGATT against Tubb2a 0.286
GGAGAAAGUCAUCUUUGAUTT against Cdk5rap2 -0.41
GCCUCCAGUAUCAUAAUUGTT against Antxr2 1.26
GGCCAGUCCAAAGACCAUCTT against Hsd3b7 1.95
CCUAAGGAGACACGAAGCCTT against Cfp -0.119
GGAAAUUUUUUCCUUUCCUTT against Olfr211 -0.638
GGAGUUUGUAGCUGACAUCTT against Dcaf15 -1.02
GCCUCCAACUGAACAAAUUTT against Tnfrsf14 0.0618
GCAACUUAAAGGCAUCUCCTT against Sntn 1.53
GGUUUUUGAGUGGGAGACCTT against Khdc3 -0.578
CCCAUGAACCUUAUUUGAATT against Ino80c -0.268
GCCUUGAUAAUUUUGUAAGTT against Gimap9 0.533
GCUGCACUUGAAAUCCGAGTT against Atg2b 1.49
GUCUGAACUUCUUAGCAUCTT against Uchl4 0.788
GCUUACAUCCAAGCCGUCUTT against Prss41 0.283
GGAAAAUGUGAAACAGCUATT against Dhx40 -0.873
CCAACUGUGAUCAGUGAGCTT against Shank3 -0.387
GCCAAGCUUAAGAACUUAATT against Oas3 1.51
GGAAAAGGAGGUGGUACUGTT against Acan 0.743
GGCAAAUGGGAAGAAUUCCTT against Mep1b 0.228
GCCUUAAUGCUUCAAGGUGTT against Hspd1 0.021
GCGCACAAAAAACAUGAUATT against Plaat5 0.211
GCACCUUCAGCUAUCUAACTT against Nepn 0.478
GGAAGAAGAGGAUGAGAUUTT against Clcn6 -1.73
GGUGAAGUCACUAAUCUUUTT against Prpf19 1.12
GGGAAAGUGUGUAAUAAAUTT against Egflam -0.774
GGCGAGUUUUCCUCUUCAGTT against Sync 1.08
GGUUCCACAGUGGCAAAUGTT against Vmn1r202 0.957
GGAAACCUGCUCAUAGUGGTT against Olfr1188 0.54
GGGAGUCCUGAAGGACUACTT against Lgmn -0.0947
GCCUAAGAACGAUGACACUTT against Surf2 0.179
GGCCUUUACGUCUUCCUAGTT against Zdhhc12 -1.19
GGAUGAAUCUGAAGAUUCCTT against Nol3 0.113
GGGUGAGAUAAUUGAAAAGTT against Slc12a6 0.607
GCAGACAGAUCGCUUCAACTT against Dok4 -0.882
GGUAAAAACUUUCCUUUAGTT against Prph2 1.48
GGAUGAGAUCAACUUCCUCTT against Krt7 -0.6
GGUCGAUGCAAAGAUGCUGTT against Smoc1 0.811
GGCUCUGUUUAUCCUGGAGTT against Pcdha7 -0.0385
GGACAUUGACCUGUUCGGCTT against Eef1d 0.952
GGAAUUAUUCAGCAAGACUTT against Cdrt4 -0.636
GGGAAAGGAUUUUUACAUUTT against Ctdsp1 1.83
GAAUCGGAGGACAAAAUACTT against Emx1 0.368
GGCCAGGAAAAAAUCUGCATT against Neu1 -0.293
GCCGCACCGAAAGUGAAAUTT against Copz2 -0.391
GCUGCAAUAGUCACUGGAGTT against H2-K1 0.115
GGAGAACAAAGUAUUGGUGTT against Cacna1f 0.388
GGACCGUCUGUCCUUUGUCTT against Nectin2 0.618
GCUACUCCCUGCAUAUUAGTT against Slamf9 -1.48
CGGCAACCGGCACUAUAAATT against Pnoc 0.231
GGAGUAGCUGAAUCUGAAGTT against Atp5e 1.57
GGGCAAUUAUCUUUGUUAUTT against Olfr589 -0.0712
GCAUCGCAUAUUGGAAUGCTT against Lim2 0.366
GCUCUGUUGGAAAGGUUUATT against Exosc6 0.0305
GGUAGACACACACAUUCAUTT against Ampd3 0.633
CCUACGUGAUCAACAAGCATT against Fxn 0.682
CCAGAAAACCAAACAACAGTT against Olfr1357 0.287
GGGUGCCUACUUGAUCCUUTT against Hgh1 1.63
GCAUGUUUACGUUCCUGACTT against Slc2a12 -0.0386
GCUCUCCAUUACGUGCUUGTT against Rrp9 1.39
GGAUCAAGACAAAAAACUUTT against Arhgap17 -0.17
CCGAAGCCUUGAAAGCAGUTT against Shq1 0.302

z-score, active:
CGGUGAUCGUCAUUUUAUUTT against Ap4m1 2.47
GCCAAGUGGUGACAUCAACTT against Ralgds 2.7
GGCGGAUACUUGAUCGAAATT against Exoc3 2.41
GCCAUUUCUUAUCAAGUGGTT against Laptm4a -2.63
GUCACAGUACCCAAAAUGUTT against Olfr979 -2.42
GGCGAAGGGCAAGAAUAAATT against Hes1 2.16
GGGCCUUGUUUUAGGAAUUTT against Lap3 2.2
GCUUUCUUACCAAGAGUCATT against Vsig8 -2.89
GCUUGACGCGAACUUACCATT against Endog 2.35
GUGUACGUCUGUUAACACATT against Dad1 -2.1
GCGCAACUAAAACAGAUUGTT against Eif2ak1 2.2
GUUGUGUUCUGAUUGUUUUTT against Olfr1020 2.03
GUAUGUUGACAUUUGCCUGTT against Olfr113 -2.05
GGAGAUCCGUCGAAUCAACTT against Anxa4 3.19
GGAACAAGCAAGUCAAACATT against Olfr770 2.24
GGCGGUCAAGGGAAAAACATT against Tcf7 2.19
GCAAGACCGAAGUCACGGATT against Krt19 2.87
UGCUGGUAGACCUAGUAGCTT against Olfr1137 -2.1
GGGUCAUCGGAACAGAACUTT against Sult3a1 -2.26
CGAUAUCAAGAGUGCAUGATT against Gas6 2.97
